Our source for the outcome and AC50 values is PubChem BioAssay (EPA / NIEHS).

Read-out in assay [1]: Monokine induced gamma interferon (MIG), CXCL9 (gene 4283)
The assay is described as follows: BSK_SAg_MIG: BioMAP Diversity Plus: SAg Assay for Monokine induced gamma interferon (MIG) Biomarker Activity (AID 2283092). Particulars: primary human HUVEC with PBMC; actives raise or lower the signal. A digest of the protocol: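 Measures CXCL9 protein by ELISA in a human vascular primary-cell co-culture (umbilical vein endothelium with PBMC) 24 h after chemical addition. Activity is scored up or down from the DMSO control.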

Read-out in assay [2]: Interleukin-8 (IL8), CXCL8 (gene 3576)
The assay is described as follows: BSK_SAg_IL8: BioMAP Diversity Plus: SAg Assay for Interleukin-8 (IL8) Biomarker Activity (AID 2283094). Particulars: primary human HUVEC with PBMC; actives raise or lower the signal. A digest of the protocol:
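HUVEC/PBMC co-culture, 24 h post-dose; IL-8 by ELISA. Gain or loss of signal fitted bidirectionally vs DMSO baseline.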

Assay [3] in a line: BSK_SAg_Proliferation: Cell Proliferation Assessment in the BioMAP Diversity Plus: SAg Assay (AID 2283095).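 Also: relative cell number as total protein by SRB absorbance in sub-confluent culture.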 The settings on record: primary human HUVEC with PBMC. A digest of the protocol:
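HUVEC/PBMC co-culture, 96-well. TCA-fixed (10%), 0.1% SRB stain, A560 at 96 h. Protein content used as viability readout; bidirectional fitting vs DMSO control.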

Assay [4] in a line: BSK_SAg_SRB: Viability Assessment in the BioMAP Diversity Plus: SAg Assay (AID 2283096).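 Also: cells read one day after compound addition; hits may be either gain or loss of signal compared with DMSO.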 The settings on record: primary human HUVEC with PBMC. The method, boiled down:
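SRB absorbance at 560 nm served as the viability read-out. Cells (HUVEC plus peripheral blood mononuclear cells) were TCA-fixed and stained 24 h post-dosing; activity fitted in both directions against DMSO controls.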

Assay [5] deals with human CYP2D6, CYP2D6 (gene 1565) (UniProt P10635). As to the kind of experiment: NVS_ADME_hCYP2D6: NovaScreen (NVS) CYP450-related Enzyme Activity (ADME) Assay for human CYP2D6 (AID 2283107; active = hit-call score of the fitted dose curve at least 0.9, where 1 is the maximum). A digest of the protocol:
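Biochemical fluorescence assay, insect-cell-derived enzyme. Read at 1 h; inhibition taken from loss of signal against acetonitrile. Screened at 10 uM in duplicate, with concentration series for actives.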

Assay [6] deals with human CYP2C9, CYP2C9 (gene 1559) (UniProt P11712). As to the kind of experiment: NVS_ADME_hCYP2C9: NovaScreen (NVS) CYP450-related Enzyme Activity (ADME) Assay for human CYP2C9 (AID 2283108; active = hit-call score of the fitted dose curve at least 0.9, where 1 is the maximum). A digest of the protocol: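 Fluorescence readout of CYP2C9 activity (SF9-expressed human enzyme) at 0.75 h. The primary screen used 10 uM in duplicate, with concentration-response follow-up for actives; acetonitrile was the negative control.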
Chain of human CYP2C9, CYP2C9 (gene 1559) (P11712 whole entry, looked up): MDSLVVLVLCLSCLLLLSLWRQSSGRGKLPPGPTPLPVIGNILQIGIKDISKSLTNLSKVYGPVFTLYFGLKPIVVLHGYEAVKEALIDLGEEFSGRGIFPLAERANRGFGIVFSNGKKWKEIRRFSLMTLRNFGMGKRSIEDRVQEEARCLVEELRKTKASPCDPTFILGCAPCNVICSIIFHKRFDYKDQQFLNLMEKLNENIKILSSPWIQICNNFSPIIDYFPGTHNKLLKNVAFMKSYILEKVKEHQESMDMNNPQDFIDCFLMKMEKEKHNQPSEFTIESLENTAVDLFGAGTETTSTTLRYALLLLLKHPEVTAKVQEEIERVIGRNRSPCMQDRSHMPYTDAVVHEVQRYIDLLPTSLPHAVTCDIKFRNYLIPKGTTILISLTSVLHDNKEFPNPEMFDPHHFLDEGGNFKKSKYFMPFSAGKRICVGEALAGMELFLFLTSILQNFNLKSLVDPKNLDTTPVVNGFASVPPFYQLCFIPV

Assay [7] has as its target human AKT serine/threonine Kinase 1 (AKT1), AKT1 (gene 207) (UniProt P31749). The assay is described as follows: NVS_ENZ_hAKT1: NovaScreen (NVS) Enzymatic Assay for human AKT serine/threonine Kinase 1 (AKT1) (AID 2283138; active = hit-call score of the fitted dose curve at least 0.9, where 1 is the maximum). A digest of the protocol: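 Fluorescence and mobility-shift readout of kinase activity, taken 1 h post-dosing in a cell-free format with recombinant protein. Primary screen at 25 uM in duplicate; hits (e.g. 30% inhibition) retested in concentration series topping at 50 uM.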

Assay [8] deals with human Beta-secretase (BACE), BACE1 (gene 23621) (UniProt P56817). The assay is described as follows: NVS_ENZ_hBACE: NovaScreen (NVS) Enzymatic Assay for human Beta-secretase (BACE) (AID 2283140; active = hit-call score of the fitted dose curve at least 0.9, where 1 is the maximum;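 also: hits are inhibitors that reduce fluorescent substrate signal versus DMSO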). The method, boiled down:
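SF9-expressed enzyme, cell-free; fluorescent substrate readout after 1 h. Screened at 25 uM single concentration, duplicate; hits retested in concentration series. Activity relative to DMSO baseline, loss-of-signal.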

Assay [9] concerns the target human AKT serine/threonine Kinase 2 (AKT2), AKT2 (gene 208) (UniProt P31751). The assay is described as follows: NVS_ENZ_hAKT2: NovaScreen (NVS) Enzymatic Assay for human AKT serine/threonine Kinase 2 (AKT2) (AID 2283141; active = hit-call score of the fitted dose curve at least 0.9, where 1 is the maximum). A digest of the protocol:
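Cell-free fluorescence/electrophoretic mobility shift readout of recombinant human AKT2 activity, 1 h after chemical dosing. Duplicate primary screen at 25 uM, then singleton concentration-response up to 50 uM; loss of signal versus DMSO baseline.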

Assay [10] has as its target human CYP2A6, CYP2A6 (gene 1548) (UniProt P11509). The assay is described as follows: NVS_ADME_hCYP2A6: NovaScreen (NVS) CYP450-related Enzyme Activity (ADME) Assay for human CYP2A6 (AID 2283099; active = hit-call score of the fitted dose curve at least 0.9, where 1 is the maximum). A digest of the protocol:
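Loss of fluorescence signal relative to acetonitrile vehicle reported CYP2A6 inhibition in a cell-free system using insect-cell-derived enzyme. Readings were taken at 0.5 h; top concentration in follow-up dose series was 20 uM.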

Assay [11] has as its target human CYP1A1, CYP1A1 (gene 1543) (UniProt P04798). The assay is described as follows: NVS_ADME_hCYP1A1: NovaScreen (NVS) CYP450-related Enzyme Activity (ADME) Assay for human CYP1A1 (AID 2283100; active = hit-call score of the fitted dose curve at least 0.9, where 1 is the maximum). The method, boiled down:
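Inhibition of recombinant CYP1A1 turnover was assessed fluorometrically in a biochemical format 1 h after compound exposure. Testing began at 10 uM in duplicate and progressed to concentration series reaching 20 uM, with on-plate positive and negative controls.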

The target of assay [12] is human CYP2B6, CYP2B6 (gene 1555) (UniProt P20813). As to the kind of experiment: NVS_ADME_hCYP2B6: NovaScreen (NVS) CYP450-related Enzyme Activity (ADME) Assay for human CYP2B6 (AID 2283101; active = hit-call score of the fitted dose curve at least 0.9, where 1 is the maximum). A digest of the protocol: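 Recombinant protein, specific fluorescent substrate, read at 1 h post-dosing. Primary: single 10 uM, duplicate; follow-up: concentration series. Activity = signal loss vs acetonitrile baseline, with positive and negative controls on every plate.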
Chain of human CYP2B6, CYP2B6 (gene 1555) (P20813 whole entry, looked up): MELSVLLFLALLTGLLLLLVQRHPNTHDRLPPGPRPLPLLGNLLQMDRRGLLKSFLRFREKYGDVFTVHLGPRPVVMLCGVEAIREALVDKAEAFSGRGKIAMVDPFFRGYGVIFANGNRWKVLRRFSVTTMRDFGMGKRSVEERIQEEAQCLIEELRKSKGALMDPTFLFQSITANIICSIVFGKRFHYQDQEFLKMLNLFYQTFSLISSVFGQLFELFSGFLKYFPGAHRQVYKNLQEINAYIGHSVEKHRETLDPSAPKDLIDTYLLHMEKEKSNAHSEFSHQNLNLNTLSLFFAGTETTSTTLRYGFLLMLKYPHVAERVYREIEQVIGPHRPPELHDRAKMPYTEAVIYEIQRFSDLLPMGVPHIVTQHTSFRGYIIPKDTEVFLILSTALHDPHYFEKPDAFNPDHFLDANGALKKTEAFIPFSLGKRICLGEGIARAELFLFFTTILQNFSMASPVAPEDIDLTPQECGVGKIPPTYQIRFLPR

In assay [13] the target is human CYP1A2, CYP1A2 (gene 1544) (UniProt P05177). The assay is described as follows: NVS_ADME_hCYP1A2: NovaScreen (NVS) CYP450-related Enzyme Activity (ADME) Assay for human CYP1A2 (AID 2283102; active = hit-call score of the fitted dose curve at least 0.9, where 1 is the maximum;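 also: potency for inhibition since loss of fluorescence marks reduced CYP1A2 activity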). A digest of the protocol:
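Inhibition scored as decrease in fluorescent product versus acetonitrile negative control. Enzyme: insect-cell recombinant human CYP1A2, substrate-specific, cell-free. Reading at 0.5 h; 10 uM duplicate initial screen with positive and negative controls on every plate.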

The target in assay [14] is Cytochrome P450 2C19 (Homo sapiens) (UniProt P33261). As to the kind of experiment: NVS_ADME_hCYP2C19: NovaScreen (NVS) CYP450-related Enzyme Activity (ADME) Assay for human CYP2C19 (AID 2283113; active = hit-call score of the fitted dose curve at least 0.9, where 1 is the maximum;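 also: potency for inhibition seen as loss of fluorescent signal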). The method, boiled down:
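Biochemical CYP2C19 inhibition screen: insect-cell recombinant protein plus fluorescent substrate, 1 h, fluorescence intensity. Acetonitrile defined baseline activity. Single 10 uM concentration in duplicate, with concentration-response follow-up for actives.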

Assay [15] concerns the target human CYP19A1, CYP19A1 (gene 1588) (UniProt P11511). As to the kind of experiment: NVS_ADME_hCYP19A1: NovaScreen (NVS) CYP450-related Enzyme Activity (ADME) Assay for human CYP19A1 (AID 2283098; active = hit-call score of the fitted dose curve at least 0.9, where 1 is the maximum). The method, boiled down:
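Primary testing was in duplicate at a single 10 uM concentration, with actives followed up in concentration-response series. Fluorescence read-out of recombinant enzyme activity at 0.5 h, cell-free. Acetonitrile was the negative-control baseline.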

The target of assay [16] is Cytochrome P450 3A4 (Homo sapiens) (UniProt P08684). As to the kind of experiment: NVS_ADME_hCYP3A4: NovaScreen (NVS) CYP450-related Enzyme Activity (ADME) Assay for human CYP3A4 (AID 2283110; active = hit-call score of the fitted dose curve at least 0.9, where 1 is the maximum). A digest of the protocol:
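Compounds screened in duplicate at 10 uM, with follow-up concentration-response for actives, against insect-cell-expressed recombinant enzyme. Activity read by fluorescence 0.33 h after dosing; loss of signal versus acetonitrile control indicates inhibition.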

Inconclusive results are not listed. Active and inactive are the calls of the source. The calls were made as follows, unless noted: active = hit-call score of the fitted dose curve at least 0.9, where 1 is the maximum; inactive = score below 0.9.

Chain of human CYP1A2, CYP1A2 (gene 1544) (P05177 whole entry, looked up): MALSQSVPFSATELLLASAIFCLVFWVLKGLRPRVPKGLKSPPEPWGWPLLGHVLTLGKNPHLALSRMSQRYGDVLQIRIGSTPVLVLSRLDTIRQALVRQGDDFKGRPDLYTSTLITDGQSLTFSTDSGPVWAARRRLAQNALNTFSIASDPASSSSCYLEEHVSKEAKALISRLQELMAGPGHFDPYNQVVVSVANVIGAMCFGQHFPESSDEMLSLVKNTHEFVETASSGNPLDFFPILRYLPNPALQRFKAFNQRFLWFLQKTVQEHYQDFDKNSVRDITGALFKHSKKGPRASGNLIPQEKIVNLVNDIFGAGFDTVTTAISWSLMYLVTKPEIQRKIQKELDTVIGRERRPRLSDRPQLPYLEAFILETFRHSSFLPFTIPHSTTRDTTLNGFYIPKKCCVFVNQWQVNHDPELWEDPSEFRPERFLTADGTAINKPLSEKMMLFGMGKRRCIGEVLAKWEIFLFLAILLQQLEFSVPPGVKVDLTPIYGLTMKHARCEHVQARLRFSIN
Chain of human CYP2D6, CYP2D6 (gene 1565) (P10635 whole entry, looked up): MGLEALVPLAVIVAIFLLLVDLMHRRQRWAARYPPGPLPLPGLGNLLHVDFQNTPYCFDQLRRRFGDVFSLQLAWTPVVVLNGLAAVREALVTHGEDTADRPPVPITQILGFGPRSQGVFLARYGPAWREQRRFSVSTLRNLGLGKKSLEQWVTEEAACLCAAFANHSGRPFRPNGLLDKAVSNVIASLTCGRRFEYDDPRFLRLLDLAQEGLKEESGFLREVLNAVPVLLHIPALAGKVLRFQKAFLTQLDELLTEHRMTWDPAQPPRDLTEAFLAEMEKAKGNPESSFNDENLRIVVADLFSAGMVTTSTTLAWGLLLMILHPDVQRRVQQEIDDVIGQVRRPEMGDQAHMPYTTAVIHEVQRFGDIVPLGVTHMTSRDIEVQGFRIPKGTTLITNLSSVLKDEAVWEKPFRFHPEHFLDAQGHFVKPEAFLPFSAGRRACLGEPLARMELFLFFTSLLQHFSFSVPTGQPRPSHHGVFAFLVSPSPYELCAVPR
Chain of Cytochrome P450 3A4 (Homo sapiens) (P08684 whole entry, looked up): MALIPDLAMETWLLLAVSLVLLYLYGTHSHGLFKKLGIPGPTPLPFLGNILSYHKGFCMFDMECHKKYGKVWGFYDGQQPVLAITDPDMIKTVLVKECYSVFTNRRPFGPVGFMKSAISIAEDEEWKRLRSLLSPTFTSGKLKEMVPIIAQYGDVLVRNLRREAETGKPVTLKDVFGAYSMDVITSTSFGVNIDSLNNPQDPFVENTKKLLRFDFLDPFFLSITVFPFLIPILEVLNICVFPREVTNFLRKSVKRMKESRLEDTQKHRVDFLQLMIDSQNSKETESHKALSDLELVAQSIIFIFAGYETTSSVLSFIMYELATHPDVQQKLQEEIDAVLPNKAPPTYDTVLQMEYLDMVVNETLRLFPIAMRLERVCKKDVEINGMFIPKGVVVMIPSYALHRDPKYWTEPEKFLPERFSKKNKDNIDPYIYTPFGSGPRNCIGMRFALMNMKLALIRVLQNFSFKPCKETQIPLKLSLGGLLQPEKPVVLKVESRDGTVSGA
Chain of human Beta-secretase (BACE), BACE1 (gene 23621) (P56817 whole entry, looked up): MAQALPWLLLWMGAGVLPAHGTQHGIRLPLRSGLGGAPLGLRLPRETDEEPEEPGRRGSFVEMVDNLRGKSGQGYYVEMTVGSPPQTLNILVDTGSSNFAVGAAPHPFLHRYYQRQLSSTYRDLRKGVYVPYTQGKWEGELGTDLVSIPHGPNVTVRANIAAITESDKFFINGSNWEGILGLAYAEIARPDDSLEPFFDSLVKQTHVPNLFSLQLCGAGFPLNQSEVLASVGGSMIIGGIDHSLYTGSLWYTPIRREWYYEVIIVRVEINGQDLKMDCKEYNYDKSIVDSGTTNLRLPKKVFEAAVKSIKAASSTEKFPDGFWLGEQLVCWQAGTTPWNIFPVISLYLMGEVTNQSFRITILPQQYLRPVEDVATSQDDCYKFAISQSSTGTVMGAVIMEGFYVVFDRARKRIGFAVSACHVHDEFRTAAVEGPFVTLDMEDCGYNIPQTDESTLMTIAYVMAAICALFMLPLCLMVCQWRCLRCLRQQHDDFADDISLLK
Chain of human AKT serine/threonine Kinase 2 (AKT2), AKT2 (gene 208) (P31751 whole entry, looked up): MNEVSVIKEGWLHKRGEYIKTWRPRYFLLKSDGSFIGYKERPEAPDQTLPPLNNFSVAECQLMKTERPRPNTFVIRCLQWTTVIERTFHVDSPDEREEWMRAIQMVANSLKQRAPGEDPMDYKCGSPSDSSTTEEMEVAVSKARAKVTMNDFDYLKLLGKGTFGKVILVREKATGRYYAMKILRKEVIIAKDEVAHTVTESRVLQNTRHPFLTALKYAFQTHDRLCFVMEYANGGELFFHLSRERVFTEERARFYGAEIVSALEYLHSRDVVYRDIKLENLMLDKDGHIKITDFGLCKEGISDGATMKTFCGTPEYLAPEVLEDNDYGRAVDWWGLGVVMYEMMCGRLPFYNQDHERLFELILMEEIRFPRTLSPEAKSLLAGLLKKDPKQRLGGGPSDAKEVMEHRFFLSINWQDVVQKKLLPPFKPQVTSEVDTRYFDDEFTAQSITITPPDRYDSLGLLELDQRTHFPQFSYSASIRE
Chain of human AKT serine/threonine Kinase 1 (AKT1), AKT1 (gene 207) (P31749 whole entry, looked up): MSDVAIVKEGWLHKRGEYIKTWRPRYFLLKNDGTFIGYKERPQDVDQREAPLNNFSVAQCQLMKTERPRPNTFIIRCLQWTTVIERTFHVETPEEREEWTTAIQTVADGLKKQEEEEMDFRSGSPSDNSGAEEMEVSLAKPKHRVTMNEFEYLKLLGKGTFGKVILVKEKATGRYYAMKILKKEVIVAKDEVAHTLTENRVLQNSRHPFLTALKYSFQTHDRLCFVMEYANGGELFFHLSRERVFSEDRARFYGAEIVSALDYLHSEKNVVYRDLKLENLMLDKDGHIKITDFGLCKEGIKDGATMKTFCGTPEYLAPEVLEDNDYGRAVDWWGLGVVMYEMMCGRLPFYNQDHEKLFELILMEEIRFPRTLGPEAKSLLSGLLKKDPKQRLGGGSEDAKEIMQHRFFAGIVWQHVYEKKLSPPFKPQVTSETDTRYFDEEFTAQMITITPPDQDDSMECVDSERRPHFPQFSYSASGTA
Chain of human CYP19A1, CYP19A1 (gene 1588) (P11511 whole entry, looked up): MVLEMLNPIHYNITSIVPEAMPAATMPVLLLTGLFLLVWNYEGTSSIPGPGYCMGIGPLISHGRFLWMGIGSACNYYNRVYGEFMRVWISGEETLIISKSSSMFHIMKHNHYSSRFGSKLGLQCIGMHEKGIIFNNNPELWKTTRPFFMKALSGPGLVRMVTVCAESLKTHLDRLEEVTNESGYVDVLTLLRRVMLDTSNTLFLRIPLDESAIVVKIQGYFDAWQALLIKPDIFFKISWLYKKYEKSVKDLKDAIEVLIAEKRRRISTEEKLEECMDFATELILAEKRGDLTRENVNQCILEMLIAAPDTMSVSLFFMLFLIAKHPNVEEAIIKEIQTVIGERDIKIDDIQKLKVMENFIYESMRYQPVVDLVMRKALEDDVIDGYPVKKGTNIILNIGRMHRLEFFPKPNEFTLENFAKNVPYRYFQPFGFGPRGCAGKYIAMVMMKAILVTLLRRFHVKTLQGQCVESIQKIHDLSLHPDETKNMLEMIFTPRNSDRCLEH
Chain of human CYP1A1, CYP1A1 (gene 1543) (P04798 whole entry, looked up): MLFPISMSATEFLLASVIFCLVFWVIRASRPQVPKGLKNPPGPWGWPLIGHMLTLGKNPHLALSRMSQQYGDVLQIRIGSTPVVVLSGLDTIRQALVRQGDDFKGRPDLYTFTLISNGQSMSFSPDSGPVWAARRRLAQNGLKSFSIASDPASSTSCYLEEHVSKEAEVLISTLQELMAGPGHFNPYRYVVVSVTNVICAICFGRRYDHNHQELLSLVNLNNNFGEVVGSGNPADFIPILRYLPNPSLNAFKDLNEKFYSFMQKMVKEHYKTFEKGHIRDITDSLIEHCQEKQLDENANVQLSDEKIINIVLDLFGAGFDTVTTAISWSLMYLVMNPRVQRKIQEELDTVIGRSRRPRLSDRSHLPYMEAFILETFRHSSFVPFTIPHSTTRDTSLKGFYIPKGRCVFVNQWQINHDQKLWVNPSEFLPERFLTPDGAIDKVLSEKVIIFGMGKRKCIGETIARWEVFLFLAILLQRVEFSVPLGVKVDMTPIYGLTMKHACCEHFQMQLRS

By AC50 is commonly meant the concentration giving half of the maximal activity seen. In the case of `CCn1nc(C)c2c1C(=O)NCC(c1ccc(O)cc1)=N2`, the outcome in [1], in assay [2] and in assay [4] was inactive. In addition, the values for the AC50 in assay [3] and in [5] were 20 µM (active) and 6.23 µM (active), respectively.
As to `COc1cc2c(c(OC)c1OC)-c1ccc(OC)c(=O)cc1[C@@H](NC(C)=O)CC2`, the result in assay [1] and in assay [2] was inactive. Further, the AC50 is 0.34 µM (active) in assay [3] and 0.204 µM (active) in assay [4].
In the case of `OC(Cn1cncn1)(Cn1cncn1)c1ccc(F)cc1F`, the result in assay [1], in [2], in assay [3], in assay [4] and in [6] was inactive.
Regarding `Cn1cc[nH]c1=S`, the result in [1], in assay [2], in assay [3] and in assay [4] was inactive.
With `CCCCCCCC/C=C\CCCCCCCC(=O)OC[C@@H](O)[C@H]1OC[C@H](O)[C@H]1O`, the outcome in assay [1], in assay [2], in assay [3], in [4] and in assay [7] was inactive. For the same molecule, the values for the AC50 in assay [6], in [8] and in assay [9] were 16.5 µM (active), 6.7 µM (active) and 42.1 µM (active), respectively.
In the case of `c1ccc(C(O[C@@H]2CCCN(CCc3ccc4c(c3)OCO4)C2)c2ccccc2)cc1`, the AC50 in [1] is 30.9 µM (active); in assay [2] it was 14.1 µM (active); in assay [3], 16.3 µM (active); in assay [4], 24.3 µM (active); in assay [11], 4.89 µM (active); in assay [12] it was 4.4 µM (active). The AC50 in assay [13] is 5.35 µM (active); in [5], 1.59 µM (active); in [6] it was 6.98 µM (active); in [14], 5.04 µM (active). The call in [10] was inactive.
Regarding `CCOC(N)=O`, the result in assay [1], in assay [2], in assay [3] and in assay [4] was inactive.
`OCCC(F)(F)C(F)(F)C(F)(F)C(F)(F)F`: the result in assay [1], in assay [2], in [3] and in assay [4] was inactive.
For the molecule `COS(C)(=O)=O`, the result in assay [1], in assay [2], in [3] and in assay [4] was inactive.
Regarding `CCN(CC)C(=S)SSC(=S)N(CC)CC`, the AC50 was 36.3 µM (active) in [1]; 32.5 µM (active) in assay [2]; 6.07 µM (active) in [3]; 30.8 µM (active) in [4]; 0.405 µM (active) in assay [12]; 1.2 µM (active) in assay [13]. Moreover, the AC50 in assay [6] was 3.12 µM (active). The molecule was classed as inactive in assay [15].
`CCCC(CCC)C(=O)O`: the outcome in assay [1], in [2], in assay [3], in assay [4], in [15] and in [7] was inactive. Further, the outcome in assay [9] was inactive. The AC50 in assay [14] was 10 µM (active).
In the case of `S=P(N1CC1)(N1CC1)N1CC1`, the outcome in assay [1], in assay [2] and in assay [4] was inactive. In addition, the values for the AC50 in assay [3], in [14] and in assay [8] were 4.15 µM (active), 5.2 µM (active) and 22.4 µM (active), respectively.
On to `CCc1ccc(O)c(C(C)(C)C)c1`, for which the result in [1] and in assay [2] was inactive. Moreover, the AC50 in [3] is 33 µM (active); in [4], 35.8 µM (active).
`CC(C)CCCCCCOC(=O)C1CCCCC1C(=O)OCCCCCCC(C)C` (stereo not given): the outcome in assay [1], in [2], in assay [3] and in assay [4] was inactive.
Consider `NC(=O)N(O)[C@@H]1COc2cc(OCc3ccccc3)ccc21`, for which the result in assay [1], in assay [2], in assay [3], in assay [4] and in assay [12] was inactive.
On to `O=C(N[C@H](CO)[C@H](O)c1ccc([N+](=O)[O-])cc1)C(Cl)Cl`, for which the call in [8] was inactive.
Regarding `COc1cc(C(C)C)c2c(c1)S(=O)(=O)N(COc1cc(=O)n3cccc(OCCN4CCCCC4)c3n1)C2=O`, the result in [1] and in assay [4] was inactive. The AC50 in assay [3] is 7.69 µM (active); in assay [16] it was 0.9 µM (active).
As for `C=CCc1cc(S(=O)(=O)c2ccc(O)c(CC=C)c2)ccc1O`, the AC50 was 34.8 µM (active) in assay [1]; 11.4 µM (active) in assay [2]; 17.1 µM (active) in assay [3]; 19.2 µM (active) in assay [4]; 2.32 µM (active) in assay [11]; 2.77 µM (active) in assay [12]. The AC50 was 3.26 µM (active) in assay [13]; 0.567 µM (active) in assay [5]; 0.118 µM (active) in assay [6]; 4.54 µM (active) in assay [16]; 0.164 µM (active) in assay [14]; 15.2 µM (active) in [8].
On to `CC[C@H](C)C(=O)O[C@H]1C[C@H](O)C=C2C=C[C@H](C)[C@H](CC[C@@H](O)C[C@@H](O)CC(=O)O)[C@H]21`, for which the result in assay [1], in assay [3], in assay [4], in assay [6] and in [8] was inactive. Moreover, the AC50 in assay [2] is 11.9 µM (active).
For the molecule `NC(N)=O`, the result in assay [1], in assay [2], in assay [3] and in assay [4] was inactive.
Turning to `Cc1nccn1-c1ccc(Sc2cccc(C3(C(N)=O)CCOCC3)c2)cc1`, the result in assay [1] and in assay [4] was inactive. Besides, the AC50 in assay [2] is 5.42 µM (active); in [3], 5.48 µM (active); in [6], 5.01 µM (active); in [14], 5.95 µM (active).
For `OCCOCCOCCO`, the result in assay [1], in [2], in assay [3], in assay [4], in [16] and in assay [9] was inactive.
As to `CC(C)C(=O)Nc1ccc([N+](=O)[O-])c(C(F)(F)F)c1`, the result in assay [1], in assay [2], in assay [3], in [4] and in [6] was inactive. Further, the figures for the AC50 in assay [13] and in assay [14] were 5.33 µM (active) and 3.2 µM (active), respectively.
